aSyn 5UTR act = Activators working through SNCA 5'UTR binding (MLPCN) | alpha-synuclein 5'UTR reporter, activators screen | activity score, % (tested at 7.5 µM), hits read low | hit rate 7.1% among 300,000 | AID 1814; in the data active = activity score below about -60%
Numbers stand for hits; – = inactive; + = active, no number. These entries were drawn from the full list.

SMILES	aSyn 5UTR act
C(C#CCCCCCCCCC[n+]1ccccc1)#CCCCCCCCCC[n+]1ccccc1	–
S=C(NCCc1ccccc1)NC1CCCCCC1	-114.2
O=C(/C=C1\NC2(CCCC2)Cc2ccccc21)C(=O)N/N=C/c1ccccc1O	–
COc1ccc(-c2c/c(=N\c3nc(-c4ccccc4)c(C)s3)c3ccccc3o2)cc1O	–
O=C(NCCc1ccccc1)c1cccs1	-94
C/C(=N\N=C\c1ccccc1F)c1nnn(-c2nonc2N)c1C	-79
COC(=O)c1sc(NC(=O)COc2ccccc2)nc1C	-142
Cc1ccc2c(c1)Cc1nc3ccccc3nc1-2	–
C=CCn1c(N/N=C/c2ccc(O)cc2)nc2ccccc2c1=O	-134
Cc1ccc(CNC(=O)Nc2ccccc2)cc1	-187
COC(=O)Nc1nnc(/C=C/c2ccc(OC)cc2)s1	-109
CC(=O)c1ccc(NC(=O)Nc2ccc(Cl)cc2)cc1	-192.6
CCOC(=O)CSC1=NC(=O)/C(=C/c2ccc(Br)cc2)S1	-61.9
O=C(/C=C/c1ccc(Cl)cc1Cl)NC(=S)Nc1ccc(CN2CCOCC2)cc1	-71.1
COc1ccc(NC(=O)Nc2nnc(C(C)C)s2)cc1	-135
CCOCCCNc1ccc(-c2ccccc2)nn1	-159
O=C(O)c1ccc2c3n(nc2c1)-c1ccc(Cl)cc1CO3	-161
COc1ccccc1C(CCNCc1ccc(N(C)C)cc1)c1ccc(OC(C)C)cc1 (stereo unspecified)	–
COc1ccc(-c2ccc3ccccc3n2)cc1OC	-171
CCN(CC)S(=O)(=O)c1ccc2nc(NC(=O)c3cccs3)sc2c1	-104
CC(=O)Nc1cccc(OCCCNC(=O)c2ccc(C(C)(C)C)cc2)c1	-71.7
Cn1c(-c2ccc(-c3ccccc3)cc2)c[nH]c1=S	-172.7
O=C(N/N=C/c1cccs1)c1n[nH]c2c1CCCC2	–
Cc1ccc(-c2nc(-c3cccnc3)no2)cc1	-78
O=c1c2c3nc4ccccc4nc3n(/N=C/c3ccccn3)c2ncn1-c1ccccc1	-238
SMILES	aSyn 5UTR act
O=C(CSc1ncnc2ccccc12)N1CCCC1	-67
c1ccc(-c2cc3n(c2)CCc2ccccc2-3)cc1	-135
COc1ccc(NC(=O)c2[nH]c(C)c(C(C)=O)c2C)cc1Cl	-77
OCC1(Cc2ccccc2)CCN(Cc2cnc(-c3ccc(Cl)cc3)nc2)CC1	-74
O=C(Nc1cccnc1)Nc1ccccc1Cl	-72
S=C(Nc1ccccc1)c1ccccn1	-164.6
COc1cccc(NC(=O)C(=S)NC2CCCCC2)c1	-85
Fc1ccc(COc2cccc3cccnc23)cc1	-141
CCc1nnc(NC(=O)c2ccc(S(=O)(=O)N(C)Cc3ccccc3)cc2)o1	–
Cc1ccc(C(=O)NCCC(=O)N2CCCC2)cc1	-146
Cc1c(CC(=O)N[C@H](C(=O)O)C(C)C)c(=O)oc2cc3c(cc12)CCC(C)(C)O3	-110
CCN(CC)c1ccc(NC(=O)c2ccc(Br)o2)cc1	-151
COc1cccc(NC(=O)c2ccc3c(c2)N(C)CCS3)c1	-116.9
Cc1cccc(/C=N/NC(=O)c2c(-c3ccccc3)noc2C)c1O	–
Cn1ccc(C(=O)Nc2ccc(Br)cc2Br)n1	-79.3
CSc1ccccc1OCc1cc(C(=O)N(C)Cc2cnccn2)no1	-96.9
O=C(NC(=S)Nc1ccc(N2CCCCC2)c(Cl)c1)c1cccs1	-110
O=C(NC(=S)Nc1ccc(CN2CCOCC2)cc1)c1ccc2c(c1)OCCO2	-116
COCCC(=O)N1CCC(C(=O)Nc2ccc(Oc3ccccc3)nc2)CC1	-77
Cc1csc(NC(=O)C2COc3ccccc3O2)n1 (stereo unspecified)	–
COc1ccc(C2=C(C=O)Cc3ccccc3O2)cc1	–
C=CCn1c(C)cc(C(=O)CSc2nc3ccccc3[nH]2)c1C	–
CC(C)N1CCc2c(sc(NC(=O)c3ccc(S(=O)(=O)N4CCc5ccccc54)cc3)c2C(N)=O)C1	-102.8
Cc1cccc2nc(CSc3nc4ccccc4o3)cn12	-89
O=C(CC1CCCCC1)NCc1ccc(Cl)cc1	-69
SMILES	aSyn 5UTR act
CN1CCN(c2ccc(NC(=O)c3cccs3)cc2)CC1	-88
CCN(C(=O)c1ccco1)c1nc(-c2ccc(OC)cc2)cs1	-159
Cc1cc(NC(=O)NC(=O)c2ccccc2)no1	-119.9
O=C(CSc1nncs1)NC(=O)Nc1ccc2c(c1)OCCO2	-133.6
CCCN(CCC)CCNC(=O)c1cc2c(=O)n(CC)c3ccccc3c2s1	-174
CC(C)N(C(C)C)S(=O)(=O)c1ccc(N2CCc3ccccc3C2)nc1	-149.8
C/C(=N\Nc1ccccn1)c1cccs1	-148
CCCCC(=O)N1CCN(c2nc3ccc(Cl)cc3s2)CC1	-148.1
O=C(c1ccccc1)c1ccc(N2CCOCC2)c(F)c1	-145
Cc1c(C(=O)Oc2cccc3ccccc23)cnn1-c1ccccc1	-65
COC(=O)C1=C(Nc2ccccc2NC(=O)c2ccccc2C(=O)O)CSC1	-167
CCCC(=O)Nc1ccc(-c2cn3cccnc3n2)cc1	-85
O=C(Nc1ccc2c(c1)OCO2)OCc1ccccc1	-123
Cc1ccc(-c2nc3ccccc3n3nnnc23)cc1	-249.5
Cc1ccc(N(C)/N=C/c2ccc(Cl)cc2Cl)nn1	-92
Cc1ccc(NC(=O)c2ccc(OC(=O)c3cc4ccccc4o3)cc2)cc1	-124.1
Clc1cc(Cl)c2nc(N3CCCCC3)sc2c1	-152
Cc1cc(C(=O)N2CCN(c3cccc(Cl)c3)CC2)c(C)o1	-137
Cc1nc2ccccn2c1C(=O)Nc1ccc(Cl)cc1	-160
COc1ccc2oc(C)c(C(=O)c3ccc(C)cc3)c2c1	-86
CCOC(=O)c1ccc2nc(C)c(C)nc2c1	-88
Cc1ccc(OCC(=O)Nc2sc3c(c2C#N)CCC3)cc1	-99.0
NC(=O)CC1C(=O)N(c2ccccc2)C(=S)N1NC(=O)c1ccccc1 (stereo unspecified)	-72.5
COc1ccc2cc1Oc1ccc(cc1)CC1c3c(cc(OC)c4c3Oc3cc5c(cc3O4)CCNC5C2)CCN1C (stereo unspecified)	–
NC(=O)N=Nc1c2[nH]c3ccccc3nc-2c2ccccc12	+
SMILES	aSyn 5UTR act
CCCCC(=O)NC(c1ccc(N(CC)CC)cc1)c1ccc2cccnc2c1O (stereo unspecified)	–
COc1cc2c(cc1NC(=S)Nc1cccc(C)c1)oc1ccccc12	-123.9
Cc1ccc(NC(=O)C(=O)Nc2ccc(C)cn2)nc1	-66
O=C(NCCc1ccccn1)c1ccc2nc(Cc3ccccc3F)oc2c1	-111
N=C(N)SCc1ccc(Cl)cc1Cl	-71
COc1ccccc1Nc1nc(-c2cccnc2)cs1	-110
Cc1csc(NC(=O)CSc2nsc(SCC(=O)Nc3nc(C)cs3)c2C#N)n1	-210
COC(=O)c1cn(C(=O)/C=C/c2ccc(OC)c(OC)c2)c2ccccc12	-78
C=C(C)CNC(=O)c1ccc2nc(Cc3ccc(OC)cc3)oc2c1	-178.1
Cc1ccc(-c2nnc3c(C(F)(F)F)nc4ccccc4n23)cc1	–
Cn1cccc1CNC(=O)Nc1ccc(Cl)c(Cl)c1	-212.1
Nc1nc(-c2ccccc2)nc2sc3c(c12)CCCC3	-138.7
Cc1ccc(CNC(=O)Nc2cccs2)cc1	-115
CC(C)OC(=O)/C(=C\c1ccc2c(c1)c1ccccc1n2C)NC(=O)c1ccccc1	-113
Cn1c(NC(=O)/C=C/c2ccco2)cc(=O)n(C)c1=O	-61.7
O=c1cc(/C=C/c2c(F)cccc2Cl)[nH]c2ccccc12	-102
O=C(Nc1nc2ccccc2[nH]1)c1ccc(Cl)cc1	–
